# Laboratory results taken from the supplement of paper PMC3334620.
# In all, about 33,000 sequences were measured (“E-score (-0.5 to 0.5)”: median about -0.035, highest 2% from about 0.34 on). The list comes from a sample in which the highest values are over-represented; it also holds similar and randomly drawn sequences.
# Molecular target: T1, Mot3 (UniProt P54785)
# T1 sequence: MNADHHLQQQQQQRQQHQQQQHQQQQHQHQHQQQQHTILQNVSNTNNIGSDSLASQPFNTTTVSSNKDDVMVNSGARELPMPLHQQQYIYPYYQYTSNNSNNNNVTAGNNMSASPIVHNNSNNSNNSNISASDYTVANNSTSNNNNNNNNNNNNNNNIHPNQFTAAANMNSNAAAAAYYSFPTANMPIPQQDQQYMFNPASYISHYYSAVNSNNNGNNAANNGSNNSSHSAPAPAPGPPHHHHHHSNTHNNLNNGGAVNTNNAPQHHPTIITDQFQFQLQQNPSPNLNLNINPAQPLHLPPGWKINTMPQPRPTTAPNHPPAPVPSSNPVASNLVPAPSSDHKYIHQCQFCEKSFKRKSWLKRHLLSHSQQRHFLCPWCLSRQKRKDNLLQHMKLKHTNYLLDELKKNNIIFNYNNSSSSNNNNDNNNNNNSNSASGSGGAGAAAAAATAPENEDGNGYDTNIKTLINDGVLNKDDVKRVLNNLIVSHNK
# Assay: PBM E-score (8-mer binding enrichment) (E-score (-0.5 to 0.5)); higher = stronger / more preferred TF binding
# Conditions: protein concentration: 200 nM; construct: GST-full length
# Method: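 Universal 'all 10-mer' protein binding microarrays (Agilent AMADID 015681) probed with GST-tagged S. cerevisiae TFs (full-length or DBD) made by in vitro transcription/translation (PURExpress), about 100-200 nM. Bound TF was detected with fluorescent anti-GST. Each ungapped 8-mer (which stands for itself and its reverse complement) is scored by the PBM enrichment score (E-score), a modified Wilcoxon-Mann-Whitney statistic from -0.5 to +0.5, computed with the Universal PBM Analysis Suite. Scale: above 0.35 generally sequence-specific binding.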
row,Sequence,PBM E-score
1,GATGTGTA,0.347
2,CGACTTTC,0.0333
3,CCAACCAC,0.083
4,AGTGCCGA,-0.324
5,ACATTACA,0.357
6,ATGTTACC,0.237
7,GGTTTTAC,0.154
8,ATTAGGCC,-0.111
9,AATGTCTG,-0.0738
10,CTATGTAC,0.378
11,CCGTTCTA,0.17
12,CTGCTGCA,-0.0263
13,GCCAGGCC,-0.25
14,CGTTAAAA,0.151
15,TATAGGAA,0.412
16,ACATTAGT,0.187
17,AATAGACG,-0.138
18,ATCCGGAG,-0.0342
19,CAGAAACG,0.0904
20,CATACGCG,0.155
21,AGTACCTA,0.342
22,TCAAGGAA,0.363
23,TCGAGGCA,0.346
24,TAAAGGAA,0.383
25,AAGGTAAG,0.27

row,Sequence,PBM E-score
1,CTGTTAAG,0.259
2,AACACAGC,0.268
3,CAGGAACA,0.449
4,AGGTACAG,0.332
5,AATCTCTA,-0.0669
6,CCTAGGCG,-0.157
7,ACAGAACT,-0.0328
8,AAGTTCCT,0.341
9,AGTAGAAG,0.0882
10,TACATCTA,0.227
11,AGTGCCTC,0.405
12,CGTGTTTC,0.106
13,CAGCCCGG,-0.239
14,CGATGGCC,-0.268
15,CTAGGCTC,0.043
16,CCTGTGTC,0.194
17,GGAGCGCA,-0.281
18,AAGCAGTG,0.0592
19,CGAACTAA,0.031
20,CCGTTTCA,-0.123
21,TAGCCAAA,-0.0612
22,AGGATACT,-0.12
23,CAACAGGA,0.172
24,GGAGGCCA,-0.34
25,CCTATGTC,0.172

row,Sequence,PBM E-score
1,CTAAAGGC,0.35
2,GACGTGTA,0.318
3,GGCAGGTA,0.277
4,ACGCTTCT,-0.0128
5,CCAAATAG,0.00768
6,AGGAAACA,0.391
7,AAAGGAGA,-0.0548
8,AAGCACAG,0.0561
9,ACATGACT,0.211
10,GCTGTGTA,0.354
11,AAGGGAAA,0.0842
12,ACATGATG,0.241
13,AGGCTCGG,0.146
14,GAGCGCAC,-0.307
15,GTGCATAA,0.084
16,CAAAGGTA,0.212
17,CGGCAAAC,-0.217
18,GCTCGGAC,-0.172
19,AAAAGGAG,0.0569
20,CCGGCGAG,-0.369
21,GCAGGTAA,0.385
22,TCGTAGAA,0.0868
23,CACACAAA,0.151
24,GATGTATA,0.195
25,GACTGCTA,-0.251

row,Sequence,PBM E-score
1,TGTTAACA,0.361
2,CGACAGGA,0.0979
3,AGGCATCA,0.409
4,ATAGGAAG,-0.0193
5,CTCTGTAA,0.133
6,ACAACATC,0.195
7,CCCAGGCG,-0.061
8,TGGAACAA,0.136
9,AATCAGGT,0.153
10,AAAGGCTT,-0.0548
11,TGGGCAAA,-0.0148
12,CGGGAAAC,-0.0422
13,AGCATAAC,0.0259
14,AAGCCCTG,-0.0744
15,TAGCGGAA,-0.15
16,GCACAACA,0.35
17,ACTCCGGG,-0.248
18,CTAAGGAG,-0.254
19,AACGGTTC,-0.172
20,AAGCAATC,-0.0271
21,ACATCGGG,-0.13
22,TGAGAGAA,-0.0743
23,CCACACCG,-0.0267
24,ATCAGGAA,0.343
25,ATATTACA,0.332

row,Sequence,PBM E-score
1,GTTACCTA,0.369
2,CTTTTCGA,-0.07
3,CGTATGTA,0.309
4,CGGAACAG,-0.216
5,CCTGTGCC,0.361
6,GGAGGCGA,-0.194
7,CCGACCAC,-0.189
8,AGTTCGAC,0.0301
9,CGAAGTAA,0.174
10,GAAAGGCA,0.469
11,GTAATTAC,0.378
12,ACGCCTAC,0.0133
13,GAGGTACC,-0.0594
14,ATTTACAC,0.412
15,TAGTAATA,0.182
16,AAGGCTCA,0.336
17,CGATAGCA,-0.159
18,ATATACAC,0.358
19,AACGTGTA,0.415
20,TAACATGA,0.363
21,GACTACCA,-0.0944
22,AGGAAATA,0.368
23,GGATGTAA,0.295
24,AAGCAGAC,-0.0963
25,CCTTAAGC,0.0192

row,Sequence,PBM E-score
1,ACGTACCT,0.292
2,ATTACACC,0.299
3,AGGGAAAG,-0.0829
4,AGGTACGC,0.444
5,ATCAATAA,0.0626
6,ACCAACCG,-0.16
7,GTAACATA,0.26
8,TTTACAAA,0.331
9,AGAGGAAA,0.0488
10,CATCTGCA,-0.0636
11,AGGCACGA,0.491
12,ACGTTAAC,0.25
13,ACTTTGCT,-0.0166
14,CTGTAATC,0.111
15,CTTTCCCA,-0.0799
16,ATGTTTTA,0.362
17,AGGTACTC,0.333
18,TGATTACA,0.311
19,ACCGTGTG,0.175
20,CAACACGC,0.322
21,ATCTGAAC,-0.219
22,GTACATAA,0.306
23,GGGCCCAC,-0.255
24,AAGGTAGC,0.149
25,AGATACCT,-0.096

row,Sequence,PBM E-score
1,GTCGGGAA,-0.104
2,ACATGTCT,0.235
3,CAACATGG,0.337
4,GACCTCAC,-0.243
5,AAGGTAAT,0.34
6,TATACGCA,0.272
7,CCGCGTAA,0.336
8,CGGTCTAC,-0.0115
9,CATTACAG,0.287
10,CGGCAAGA,-0.115
11,AACACGAC,0.344
12,TAAACCTA,-0.01
13,TTGTTAAA,0.256
14,ATACTTAA,0.173
15,GACTGTAA,0.147
16,CGGGGCTA,-0.291
17,ATTACGCA,0.354
18,GAACCTCA,-0.0997
19,GAGGGACC,-0.298
20,CACACACA,0.249
21,ACTTGCCC,0.0267
22,AAGTTTTG,0.167
23,TCATAACA,0.255
24,CATAGCGC,0.0893
25,CAGAAAAA,0.0512
